# Assay outcomes: PubChem BioAssay, National Center for Advancing Translational Sciences (NCATS)
# Compounds with a hit are over-represented: about 11% of the library has one in this group of screens.
# Luciferase inh: Firefly luciferase inhibition profiling of diverse chemical library using quantitative high-throughput screening; 2.5% of 76,000 active; Luciferin 4-monooxygenase (Photinus pyralis), P08659; Potency, µM (highest dose often 115 µM), hits mostly inhibitors; purified P. pyralis luciferase, luminescence, biochemical; also: nearly all actives have a fitted effect of over 65% in size
# Target sequence (P08659 whole entry, looked up): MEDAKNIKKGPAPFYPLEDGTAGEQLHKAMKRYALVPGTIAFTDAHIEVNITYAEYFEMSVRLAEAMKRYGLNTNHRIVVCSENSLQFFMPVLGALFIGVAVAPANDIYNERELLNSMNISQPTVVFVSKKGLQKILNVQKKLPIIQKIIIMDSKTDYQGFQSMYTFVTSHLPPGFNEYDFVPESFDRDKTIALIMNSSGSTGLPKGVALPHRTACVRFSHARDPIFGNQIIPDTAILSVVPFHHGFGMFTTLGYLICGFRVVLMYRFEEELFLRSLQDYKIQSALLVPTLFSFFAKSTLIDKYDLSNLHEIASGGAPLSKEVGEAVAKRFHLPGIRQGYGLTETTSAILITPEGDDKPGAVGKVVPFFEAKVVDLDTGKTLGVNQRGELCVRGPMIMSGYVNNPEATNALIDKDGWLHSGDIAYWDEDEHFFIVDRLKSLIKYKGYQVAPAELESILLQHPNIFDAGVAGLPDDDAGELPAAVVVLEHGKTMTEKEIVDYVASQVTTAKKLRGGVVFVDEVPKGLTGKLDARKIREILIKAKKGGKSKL
#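 Inhibitors were tested against purified firefly luciferase in a biochemical, low-substrate format (both substrates at 10uM) and luminescence measured with a CCD imager.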
# hNpr1 antagonist: Natriuretic polypeptide receptor (hNpr1) antagonism - Primary qHTS; Potency, µM (series often up to 46.3 µM), inactives show at the highest dose activity change, negative = inhibition, most hits filed as inhibitors; 1.6% of 76,000 active; AID 1347048, 2019; HEK293 hNpr1 GloSensor cGMP, ANP-stimulated luminescence; Atrial natriuretic peptide receptor 1 (Homo sapiens), P16066; calls by dose curve; also: nearly all actives have a fitted effect of over 60% in size
#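 HEK293 cells stably expressing human Npr1 and cGMP GloSensor pGS-40F, loaded 2 h with 2% GloSensor reagent, given compound 30 min at room temperature. Luminescence read before and 20 min after 0.1 nM hNppA.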
# 3T3 cytotox: Cytotoxic Profiling in NIH 3T3 Cell Line of Diverse Libraries Using Quantitative High-Throughput Screening; NIH 3T3 viability, CellTiter-Glo ATP luminescence, 48-72 h; Potency, µM (titrated, usually from 96.7 µM), without a hit: top-dose activity change, negative = cytotoxicity, usual class: inhibitors; 4.3% of 94,000 active; also: nearly all actives have a fitted effect of over 55% in size
#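 Mouse fibroblast NIH 3T3 cells, 400 per well, received compound via pintool and were incubated for 48 or 72 hr prior to CellTiter-Glo ATP luminescence measurement.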
# HEK cytotox: Cytotoxic Profiling in HEK 293 Cell Line of Diverse Libraries Using Quantitative High-Throughput Screening | 6.6% of 94,000 active | HEK 293 viability, ATP luminescence (CellTiter-Glo), 48-72 h | Potency, µM (series often up to 115 µM), for the others: at the top dose activity change, negative = cytotoxicity, hits mostly inhibitors; also: nearly all actives have a fitted effect of over 60% in size
#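 Viability of HEK 293 cells, plated at 250 cells/well, was judged by cellular ATP after compound treatment for 48 or 72 hr. Luminescence was imaged 10 min after CellTiter-Glo addition at room temperature.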
# The depositor's hits bear a star; i = inactive; u = inconclusive; x = no result shown; [ ] = dose if it differs, or a comment. Unless noted, calls follow the shape of the dose curve; as a rule, active = well fitted curve in the direction sought with a large enough effect; inconclusive = small, poorly fitted or top-dose-only effect, or another doubt; inactive = no such curve, though single readings can be large; an effect the other way counts as inactive or inconclusive. % is scaled to controls: 0 for no effect and ±100 for the full control effect; potency is read from the fitted curve at half-maximal effect.
SMILES,Luciferase inh,hNpr1 antagonist,3T3 cytotox,HEK cytotox
COc1ccccc1-c1cccc(CN2CCCC(C(=O)NCc3ccc4c(c3)OCO4)C2)c1 (stereo unspecified),x,x,u,35µM*
O=C(C1CN(c2ccc(F)cc2)C(=O)N1)N1CCN(Cc2ccccc2)CC1 (stereo unspecified),i,22%,28µM*,25µM*
CC1=C[C@@H](CN(C)CCO)[C@H](C(C)C)C[C@H]1Cc1nnc(-c2ccc(C)cc2)o1,i,-2%[70.6 µM],u,89µM*
CC12CCC(=O)C=C1CCN(c1ccccc1)C2 (stereo unspecified),x,x,u,-22%
CCCn1cc(-c2ccnc(NC3CCN(Cc4cccnc4)CC3)n2)c(C)n1,i,u,u,28µM*
CNC(=O)CCn1ncc2cc(OCc3ccccc3-c3ccc(OC)cc3C)ccc21,u,-2%[70.6 µM],u,100µM*
O=C1CC2(CCN(Cc3cccnc3)CC2)Oc2ccccc21,i,0%[70.6 µM],-23%[138 µM],u
CN(C)c1ccc(CN2CCOC[C@H]2c2ncc(-c3ccc(F)cc3F)[nH]2)cc1,i,-16%[70.6 µM],u,u
O=C1NCCOCCCN(S(=O)(=O)c2cccc3cccnc23)[C@H]2CCCC[C@@H]12,i,-1%,i,2%
C#CCNC(=O)C1CCCN1Cc1ccc(-c2cncnc2)cc1 (stereo unspecified),x,x,-13%[138 µM],-18%[172 µM]
CNc1nccc(N2CCC(CC(=O)NCCCN3CCC(C)CC3)CC2)n1,i,-3%,u,u
CCCN1C(=O)CCc2cc(NC(=O)c3ccc(C)cc3)ccc21,32µM*,-14%,u,u
Cc1nn(-c2ccc(F)cc2)c(Oc2cccc(F)c2)c1CCC(=O)N(C)C(C)C,i,-17%,u,50µM*
CCNC(=O)c1ccc2c(c1)OCCN(c1cccc(OC(F)(F)F)c1)C2,i,-29%[70.6 µM],u,u
COc1ccccc1-c1cc2c(ccn2C)c(C(=O)NCCc2cnc[nH]2)n1,i,-2%[70.6 µM],u,u
CN(C)c1cccc(C(=O)NCC2CCN(c3cc(-c4ccccc4)[nH]n3)CC2)c1,16µM*,-15%,u,u
COc1ccc(CN2Cc3cc(NC(=O)Cc4ccccc4)ccc3OC(C)C2=O)cc1 (stereo unspecified),i,-17%,u,u
O=C(Nc1ccc(F)cc1)C1CCc2nnc(C3CC3)n21 (stereo unspecified),x,x,-6%,5%
COc1ccccc1-c1cc(C(=O)Nc2ccc(C)cc2)nn2cnnc12,x,x,-18%,35µM*
Cn1cccc1C(=O)N1CCC(n2cc(-c3nc(-c4ccccc4)no3)nn2)CC1,u,-20%,u,u
O=C(c1cn2cc(-c3ccccc3Cl)n(CC3CC3)c(=O)c2n1)N1CCCCC1,i,0%,-29%,u
Cc1ccc(SC2CCN(C(=O)c3cn(CCc4ccccc4)nn3)CC2)cc1,i,-2%,u,89µM*
CNC(=O)c1nc2cccnc2n(Cc2ccc(OC)cc2)c1=O,x,x,-23%[138 µM],-16%[172 µM]
CC(C)N1C[C@H](O)C[C@H]1c1nc(-c2ccc3c(c2)OCO3)no1,40µM*,0%[70.6 µM],-30%[174 µM],-23%[172 µM]
Clc1ccc(-c2nnc([C@H]3CCN(Cc4c[nH]c5ccccc45)C3)o2)cc1,i,-28%[70.6 µM],112µM*,u
SMILES,Luciferase inh,hNpr1 antagonist,3T3 cytotox,HEK cytotox
C=CCC1(CO)CCCN(CCOc2ccc(C)cc2Cl)C1 (stereo unspecified),i,-1%,u,u
CCn1ccc(C(=O)N2CC(c3nc(CCOC)no3)C2)n1,x,x,-19%,0%
O=C(NCCOc1ccccc1)c1nc2c(o1)CCN(Cc1ccsc1)CC2,i,-11%[70.6 µM],u,u
O=C1CC(c2ccccc2)N(C(=O)CNC(=O)c2ccc3ncccc3c2)CCCCCCN1 (stereo unspecified),i,0%,-6%,-5%
COc1ccc(C(=O)N2CCCC(n3cc(-c4nc(C)no4)nn3)C2)cc1F (stereo unspecified),i,0%,-20%,-5%
CCN1c2cc(C(=O)Nc3ccc(SC)cc3)ccc2C(=O)N2CCCCC21 (stereo unspecified),u,-25%,40µM*,u
O=C(c1coc(COc2ccc(F)cc2Cl)n1)N1CCCCO1,35µM*,-17%,-1%,u
COc1cccc(-c2ccc(C(=O)N3CCC(NC(=O)Cc4cccc(Cl)c4)CC3)cc2)c1,x,x,u,25µM*
COc1ccc(-c2nccn3cc(C(=O)NCc4nc5ccccc5n4C)nc23)cc1,i,u,u,28µM*
O=C(Cc1ccc(N(Cc2cccc(F)c2)C(=O)c2ccco2)cc1)Nc1ccccc1,i,0%,35µM*,45µM*
CCCC(O)CN1CCC(=O)N(Cc2ccccc2)Cc2ccccc21 (stereo unspecified),x,x,-11%,u
